# Measured values from PubChem BioAssay.
# The source made the active and inactive calls.
# Legend:
# [1] = biological target: Albumin (Bos taurus) (UniProt P02769); assay: bovine serum albumin binders on microarray, profiling panel, artefact control for SMM control protein annotation, biochemical, small-molecule microarray, Alexa647 label, 635/667 nm fluorescence (AID 1118); settings: BSA-A647 binding, fluorescence 635 nm, higher = more signal;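 further: score merges 667 nm emission intensity and signal-to-noise per printed compound spot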
# [2] = small-molecule microarray binders of probe aXIP, primary screen, biochemical, NeuroSMM set, 635/667 nm fluorescence (AID 1119); settings: higher = more signal, called active from +8 up or from −8 down;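 further: probe is the protein aXip251-270 applied at 1 µg/mL to compound-printed slides; binding of probe to printed compounds measured as 667 nm fluorescence plus signal to noise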
# [3] = small-molecule binders of probe aNOTCH3, primary screen, biochemical, small-molecule microarray, 635/667 nm fluorescence (AID 1120); settings: higher = more signal;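 further: probe is a biotin-tagged antibody raised against NOTCH3 rather than NOTCH3 protein; score merges spot fluorescence near 667 nm with spot signal to noise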
# [4] = small-molecule binders of probe aNOTCH2, primary screen, biochemical, small-molecule microarray, 635/667 nm fluorescence (AID 1121); settings: higher = more signal;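 further: score merges feature fluorescence read at 667 nm with its signal to noise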
# [5] = biological target: Carbonic anhydrase 2 (Homo sapiens) (UniProt P00918); assay: CAII small-molecule binders, profiling panel, biochemical, small-molecule microarray, Alexa647-labelled CAII (AID 1122); settings: CAII-A647 binding fluorescence, higher = more signal
# [6] = COS7 lysate on small-molecule microarray, probe aHis, 635 nm (AID 1123); settings: COS7 cell lysate, fluorescence, higher = more signal;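 further: z-score combines 667nm fluorescence intensity with signal-to-noise per printed compound spot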
# [7] = compound binding in COS7 lysate, probe aLAP1, primary screen, cell lysate, small-molecule microarray (AID 1124); settings: probe aLAP1, fluorescence, higher = more signal;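 further: lysate comes from COS7 cells expressing LAP1 and is applied at 0.3 µg/mL; score merges spot fluorescence near 667 nm with signal-to-noise over triplicate slides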
# [8] = system: Sam68 (KHDRBS1); assay: Sam68 small-molecule binders, primary screen, biochemical, small-molecule microarray, 635 nm fluorescence (AID 1125); settings: small-molecule microarray binding, higher = more signal;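 further: score merges 667 nm channel intensity with signal to noise over triplicate slides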
# [9] = system: Chordin-like protein 2 (CHRDL2); assay: CHRDL2 small-molecule binders, primary screen, biochemical, small-molecule microarray, 635 nm fluorescence (AID 1126); settings: small-molecule microarray binding, fluorescence 635 nm; higher = more signal;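 further: printed compound slides probed with Chrdl2 protein at 4 µg/mL for 1 h at 4 C; score merges 667 nm emission intensity with signal to noise over three replicate slides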
# [10] = biological target: Concanavalin-A (Canavalia ensiformis) (UniProt P02866); assay: ConA small-molecule binders, primary screen, artefact control for SMM control protein annotation, biochemical, small-molecule microarray, Alexa647 label, 635 nm (AID 1127); settings: ConA-A647 binding fluorescence, higher = more signal;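 further: z combines 667 nm emission intensity with signal-to-noise across three replicate slides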
# Chain of Concanavalin-A (Canavalia ensiformis) (P02866 whole entry, looked up): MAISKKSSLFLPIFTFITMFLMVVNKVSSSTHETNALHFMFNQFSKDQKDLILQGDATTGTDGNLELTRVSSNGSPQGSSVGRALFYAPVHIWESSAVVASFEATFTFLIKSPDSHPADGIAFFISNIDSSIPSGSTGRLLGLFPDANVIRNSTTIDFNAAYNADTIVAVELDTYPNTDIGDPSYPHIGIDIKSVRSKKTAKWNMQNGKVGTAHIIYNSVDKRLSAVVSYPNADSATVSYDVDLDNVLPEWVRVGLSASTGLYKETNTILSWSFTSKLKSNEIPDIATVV
# Chain of Albumin (Bos taurus) (P02769 whole entry, looked up): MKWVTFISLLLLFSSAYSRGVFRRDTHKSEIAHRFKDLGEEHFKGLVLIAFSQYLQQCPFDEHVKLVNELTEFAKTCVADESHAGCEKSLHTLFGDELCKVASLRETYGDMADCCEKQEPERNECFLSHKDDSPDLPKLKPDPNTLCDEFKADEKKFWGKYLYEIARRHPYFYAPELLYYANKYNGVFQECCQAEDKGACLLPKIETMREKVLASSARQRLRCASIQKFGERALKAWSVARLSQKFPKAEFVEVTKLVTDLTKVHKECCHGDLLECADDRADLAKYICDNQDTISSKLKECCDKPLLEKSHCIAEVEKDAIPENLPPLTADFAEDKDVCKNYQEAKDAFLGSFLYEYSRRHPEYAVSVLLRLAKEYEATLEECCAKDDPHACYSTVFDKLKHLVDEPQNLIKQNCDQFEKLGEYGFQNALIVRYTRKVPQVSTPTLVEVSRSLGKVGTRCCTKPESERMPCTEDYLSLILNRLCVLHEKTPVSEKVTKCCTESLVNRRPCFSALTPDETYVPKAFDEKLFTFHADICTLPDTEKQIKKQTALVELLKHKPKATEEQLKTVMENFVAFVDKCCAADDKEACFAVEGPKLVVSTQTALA
Structure (SMILES),composite z-score [1],composite Z-score [2],composite z-score [3],composite z-score [4],composite z-score [5],composite z-score [6],composite z-score [7],composite z-score [8],composite z-score [9],composite z-score [10]
Cc1ccc(C(C)CC(O)C2C=CC3C(=O)N(C)C(=O)C3N2NC(=O)OC(C)(C)C)o1 (stereo not given),1.01,1.31 (inactive),0.18,-0.0925,0.642,2.44,0.934,1.21,0.541,1.05
CCCCc1cn(C[C@H](Cc2ccccc2)NC(=O)N[C@H](CO)CCc2oc(C(C)=O)c(C(=O)OC)c2C(=O)OC)nn1,0.25,0.119 (inactive),0.328,-0.12,0.151,0.607,0.0969,1.25,0.756,0.859
N#Cc1ccc(NN2C(C(O)c3c(F)cccc3Cl)C=CC3C(=O)N(c4ccccc4)C(=O)C32)cc1 (stereo not given),1.09,0.238 (inactive),-0.095,0.0563,0.396,3.25,1.55,1.29,-0.768,1.13
[N-]=[N+]=Nc1ccccc1C[C@]1(C(N)=O)N=C(c2ccc(OCCCO)cc2)O[C@H]1c1ccccc1,0.989,0.364 (inactive),0.0556,-0.106,0.662,2.59,0.386,0.974,-1.18,0.6
C=C(C)C1C(=C)CN([C@H](CO)c2ccccc2)C1=O (stereo not given in full),0.16,1.66 (inactive),-0.0967,-0.133,-0.0056,-0.583,-0.133,-0.245,0.117,-0.844
C=CCOC(=O)[C@H]1[C@@H]2C(=O)O[C@@H](c3ccccc3)[C@@H](c3ccccc3)N2[C@@H](c2ccc(OCCOC(=O)[C@H]3C[C@H]4C(=O)N5CCC[C@H]5C(=O)N4[C@H]3c3ccc(O)cc3)cc2)[C@]12C(=O)Nc1ccccc12,-1.36,0.171 (inactive),0.141,-0.0928,0.576,2.25,0.793,1.32,1.25,1.11
Cc1ccc(S[C@]2(C(=O)NC3CC3)CC(=O)N(C3Cc4ccccc4C3)[C@@H]2c2ccc(CO)cc2)cc1,0.79,0.157 (inactive),-0.161,0.016,0.628,1.81,0.845,0.963,-0.759,0.356
O=C1c2ccccc2[C@@]2(Cc3ccccc3N(CCN3CCOCC3)C2=O)[C@H](c2ccc(CO)cc2)N1Cc1ccccc1,-0.425,-0.117 (inactive),-0.165,-0.115,0.739,0.733,0.235,-0.419,-0.717,0.203
O=C(NCc1ccc(F)cc1)[C@H]1C[C@H]2C(=O)N[C@@H](Cc3ccccc3)C(=O)N2[C@H]1c1ccc(O)cc1,-1.22,0.239 (inactive),-0.323,-0.159,0.606,1.56,-0.516,-0.109,0.371,0.368
O=C1c2ccccc2[C@](Cc2ccccc2I)(C(=O)NC2CC2)[C@H](c2ccc(CO)cc2)N1C1CCCCC1,0.767,0.0542 (inactive),0.174,-0.0551,0.636,2.12,1.49,1.22,0.273,1.2
COC(=O)[C@@]1(Cc2ccc(F)cc2)[C@H]2c3cc(C(=O)N(C)C)n(Cc4ccc(S(C)(=O)=O)cc4)c3C[C@H]2CN1C(=O)c1ccccc1,0.653,0.542 (inactive),-0.142,0.151,0.747,3.39,1.04,-0.181,-0.0016,0.518
COc1ccc([C@H]2OC[C@@H]3CC4(CC=CC4)C(=O)N32)cc1,-0.505,0.544 (inactive),0.146,-0.0662,0.278,0.383,-0.129,0.964,1.54,-0.572
CN1C(=O)C2C=CC(C(O)c3ccc(I)cc3)N(N3CCCCC3)C2C1=O (stereo not given),0.999,0.891 (inactive),0.748,0.0196,0.608,2.85,0.879,1.32,-0.119,1.15
CCN(CC)c1ccc(N2CC=CC34O[C@@H]5/C=C\CCCOC(=O)C5[C@H]3C(=O)N(CCO)[C@@H]4C2=O)cc1 (stereo not given in full),-0.633,0.858 (inactive),-0.299,-0.14,0.78,0.534,0.485,-0.526,-1.39,-0.362
O=C1OCC=C[C@H]2OC34C=CCN(CCN5CCOCC5)C(=O)[C@H]3N(CCCO)C(=O)[C@@H]4[C@@H]12 (stereo not given in full),0.416,0.103 (inactive),-0.206,-0.122,-0.0692,0.357,-0.126,0.356,0.0732,0.551
COCCOC(=O)N1C(=O)[C@@]2(c3cc(C#Cc4ccc(OC)cc4)ccc31)[C@H](c1ccccc1OCCO)N1[C@H](c3ccccc3)[C@H](c3ccccc3)OC(=O)[C@H]1[C@@H]2C(=O)N1CCN(c2ncccn2)CC1,0.322,0.179 (inactive),-0.0288,-0.131,0.336,0.572,0.141,0.866,0.0135,0.923
CC(=O)NCCCC[C@@H]1NC(=O)[C@@H]2C[C@H](C(=O)NCCCCCCNC(=O)CS)[C@H](c3cccc(OCCO)c3)N2C1=O,-0.133,0.405 (inactive),-0.0996,-0.151,0.561,1.48,0.689,0.825,0.568,0.914
C=CCC(OC(C)=O)[C@@H]1[C@@H](N(Cc2ccc(-c3cccc(C(F)(F)F)c3)o2)C(=O)c2ccc(-c3ccccc3)cc2)c2cc(OCCCO)ccc2N1C(=O)c1ccc(-c2ccccc2)cc1 (stereo not given in full),0.0046,0.111 (inactive),-0.0957,-0.126,-0.0098,0.0291,-0.128,-0.197,-0.0179,-0.639
CCCC=C(CCC)[C@@H](NS(=O)(=O)c1cccs1)c1ccc(C(=O)OC)cc1,1.06,-0.227 (inactive),0.17,0.0592,0.748,2.94,0.157,1.32,-1.19,1.17
CCN(CC)c1ccc(N2CC=CC34O[C@@H]5/C=C\CCC(C)OC(=O)C5[C@H]3C(=O)N(C(CO)C(C)C)[C@@H]4C2=O)cc1 (stereo not given in full),-0.451,0.211 (inactive),-0.222,-0.175,0.894,0.595,-0.387,0.213,-0.263,-1.77
O=C(NCC(F)(F)F)[C@@H]1c2ccccc2C(=O)N(C2CCCCC2)[C@H]1c1ccc(CO)cc1,0.558,0.35 (inactive),-0.0313,-0.0942,0.667,-0.0286,-0.797,0.314,-0.615,1.11
COc1ccc([Si](C)(C)[C@H]2[C@H](CC(=O)N3CCC[C@H]3CO)O[C@@]3(C(=O)N(Cc4cccc(N5C(=O)c6cccc7cccc5c67)c4)c4ccccc43)[C@@H]2C)cc1,0.416,0.488 (inactive),0.143,-0.0745,0.346,1.53,0.0595,1.04,0.956,1.1
COc1cc(OC)c(C(O)C2C=CC3C(=O)NC(=O)C3N2Nc2ccc(Cl)cc2Cl)cc1Br (stereo not given),1,2.76 (inactive),0.282,0.321,0.615,2.99,0.474,1.22,-1.09,0.468
C=CCNC(=O)[C@H]1[C@@H]2C(=O)O[C@@H](c3ccccc3)[C@@H](c3ccccc3)N2[C@@H](c2ccc(OCCO)cc2)[C@]12C(=O)N(C(=O)OCCOC)c1ccccc12,0.262,0.108 (inactive),0.199,-0.0964,0.381,1.99,0.503,1.3,0.176,1.14
O=C1O[C@H](c2ccccc2)[C@H](c2ccccc2)N2[C@H]1[C@@H](C(=O)Nc1nc3ccccc3s1)[C@]1(C(=O)Nc3ccc(C#CCCO)cc31)[C@H]2c1ccc(OCCO)cc1,0.797,0.0956 (inactive),0.134,0.0785,0.419,1.42,0.516,1.32,0.586,1.09
COc1ccc([C@H]2C[C@H]3C(Br)=C[C@@H]2C(=O)[C@]32CO2)cc1,-1.13,-0.624 (inactive),-0.176,-0.075,-0.539,-0.442,-0.0737,-0.99,0.736,0.125
C[N+](C)(C)CCCCNC(=O)[C@H]1C[C@H]2C(=O)N[C@@H](Cc3ccccc3)C(=O)N2[C@H]1c1ccc(O)cc1,-1.16,0.474 (inactive),-0.0343,-0.167,0.358,0.396,0.0021,0.247,1.05,0.274
C#CCN(CC=C(C)C)[C@H](CO)c1ccccc1,-0.258,0.289 (inactive),0.0081,-0.0819,-0.0144,-0.41,-0.277,0.584,-0.184,-0.711
C=CCOC(=O)[C@@H]1[C@H]2C(=O)O[C@H](c3ccccc3)[C@H](c3ccccc3)N2[C@H](c2ccc(OCCOC(=O)[C@@H]3C[C@@H]4C(=O)N[C@@H](Cc5ccccc5)C(=O)N4[C@@H]3c3ccc(O)cc3)cc2)[C@@]12C(=O)Nc1ccc(I)cc12,-0.47,0.364 (inactive),0.251,-0.0984,0.299,1.28,0.0186,1,0.918,1.18
